Values joined by “and” are separate entries in the source; they are usually repeats but may differ in a detail not shown here. Equal entries are not always repeated. A number with no mark means an inactive call. Results filed as inconclusive are left out. Active and inactive are the calls of the source. Unless noted, the call rests on the fitted dose curve; in most records, active means well fitted curve in the direction sought with a large enough effect in the repeat runs; inconclusive means weak or mixed curves; inactive means no such curve, though single readings can be large; an effect the other way counts as inactive or inconclusive.

This is an account of results in PubChem BioAssay (Tox21).

Assay [1] in a line: qHTS assay for small molecules that induce genotoxicity in human embryonic kidney cells expressing luciferase-tagged ATAD5 (AID 651632). Further: nearly all actives have a fitted effect of over 15% in size. The gist of the method: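 ATAD5-luc HEK293T, 2,000 cells/well; cpd or DMSO pin-transferred; 16 hr, 37C/5% CO2; Amplite 30 min RT; luminescence.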
A short description of assay [2]: qHTS assay for small molecule disruptors of the mitochondrial membrane potential (AID 720635). Further: potency means the concentration at half of the fitted maximal effect. The gist of the method: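 Mitochondrial membrane potential tracked with Mito-MPS dye, red aggregates (ex 540/em 590 nm) against green monomers (ex 490/em 535 nm). Compound treatment 1 hr at 37C, dye 30 min in HepG2.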
Assay [3] in a line: qHTS assay to test for compound auto fluorescence at 590 nm (red) in HepG2 cells (AID 720674). The gist of the method:
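1 hr compound incubation on HepG2 cells, 37 C, 5% CO2; plate read ex 540 nm / em 590 nm; intensities reported as Rose Bengal sodium equivalents.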

Assay [4] can be described thus: qHTS assay to test for compound auto fluorescence at 535 nm (green) in HepG2 cells (AID 720675).
Assay [5] is described as follows: qHTS assay to test for compound auto fluorescence at 460 nm (blue) in HEK293 cells (AID 720678). The gist of the method:
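Blue-channel (Ex/Em 405/460 nm) intensity measured in HEK293 cultures after overnight compound exposure at 37C; signal expressed relative to triamterene. Cells plated 2,000 per well in 10% dialyzed FBS medium and allowed 4-5 hr to attach.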

A short description of assay [6]: qHTS assay to test for compound auto fluorescence at 590 nm (red) in HEK293 cells (AID 720679). The gist of the method:
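Red-channel autofluorescence (Ex/Em 540/590 nm; Rose Bengal sodium reference) was measured after overnight 37C, 5% CO2 exposure of attached HEK293 cells, 2,000 per well in medium with 10% dialyzed FBS.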

A short description of assay [7]: qHTS assay to test for compound auto fluorescence at 535 nm (green) in HEK293 cells (AID 720680).
The nature of assay [8]: qHTS assay to test for compound auto fluorescence at 460 nm (blue) in HEK293 cell free culture (AID 720681). The gist of the method:
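Blue fluorescence (Ex 405/Em 460 nm, triamterene-equivalent) was read immediately after pin transfer of compound or DMSO into medium (DMEM, 10% FBS) without cells.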

Assay [9] can be described thus: qHTS assay to test for compound auto fluorescence at 535 nm (green) in HEK293 cell free culture (AID 720682). A digest of the protocol: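 Read-out: 485/535 nm fluorescence intensity, calibrated against fluorescein. Medium only (DMEM + 10% FBS, no cells); test compound or DMSO vehicle added by pintool before plate reading.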
Assay [10] is described as follows: qHTS assay to test for compound auto fluorescence at 590 nm (red) in HEK293 cell free culture (AID 720683). A digest of the protocol: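 Red-channel autofluorescence of compounds in culture medium (DMEM, 10% FBS), no cells, measured at 540/590 nm. Rose Bengal sodium is the reference fluorophore for equivalence.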
The nature of assay [11]: qHTS assay to test for compound auto fluorescence at 590 nm (red) in HepG2 cell free culture (AID 720684). A digest of the protocol: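 Plate contents were MEM with 10% FBS plus test compound or DMSO, no cells. Fluorescence was recorded with 540 nm excitation and 590 nm emission.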
Assay [12] in a line: qHTS assay to test for compound auto fluorescence at 460 nm (blue) in HepG2 cell free culture (AID 720685). A digest of the protocol: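 Compound (23 nL) or DMSO pinned into cell-free MEM with 10% FBS; blue fluorescence read at 405/460 nm excitation/emission, expressed as auto-fluorescence equivalency to triamterene.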
The nature of assay [13]: qHTS assay to test for compound auto fluorescence at 535 nm (green) in HepG2 cell free culture (AID 720686).
A short description of assay [14]: qHTS assay to test for compound auto fluorescence at 460 nm (blue) in HepG2 cells (AID 720687). The gist of the method: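 Blue-channel autofluorescence (Ex/Em 405/460 nm, triamterene-equivalent) was measured after 1 hr compound exposure at 37 C, 5% CO2. Cells were HepG2, plated overnight at 37 C in MEM plus 10% FBS.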
A short description of assay [15]: qHTS assay for small molecule disruptors of the mitochondrial membrane potential - cell viability (AID 720634; calls by dose curve;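 further: human HepG2 liver cancer cells; nearly all actives have a fitted effect of over 20% in size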). A digest of the protocol:
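Cells: HepG2, 2,000/well, attached overnight. Compound 1 hr, 37 C/5% CO2. +m-MPI dye, +CellTiter-Glo 30 min RT. Readout: luminescence (ATP).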

Assay [16] has as its target Glucocorticoid receptor (Homo sapiens) (UniProt P04150). Description: qHTS assay to identify small molecule agonists of the glucocorticoid receptor (GR) signaling pathway (AID 720691; active means well fitted activation curve with a large enough effect in the signal ratio in the repeat runs, not every such curve was filed as active; the % refers to the signal ratio). To be noted: GR-bla HeLa, beta-lactamase reporter ratio, 18 h; activation: at 62.4 µM (top of the series). A digest of the protocol: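 Fluorescence intensity from LiveBLAzer B/G FRET substrate (2 h, room temperature) reports beta-lactamase expression driven by the glucocorticoid response element in GR-bla HeLa cells after 18 h compound exposure at 37 C.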

The nature of assay [17]: qHTS assay for small molecules that induce genotoxicity in human embryonic kidney cells expressing luciferase-tagged ATAD5 - cell viability (AID 651634; calls by dose curve; further: nearly all actives have a fitted effect of over 25% in size; further: potency means the concentration at half of the fitted maximal effect). The gist of the method: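 Fluorescence from CellTiter-Fluor, reporting protease activity within live cells, served as the viability read-out. HEK293T cells carrying luciferase-tagged ATAD5 had been treated with compound for 15.5 hr at 37C.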

The target of assay [18] is Glucocorticoid receptor (Homo sapiens) (UniProt P04150). Description: qHTS assay to identify small molecule antagonists of the glucocorticoid receptor (GR) signaling pathway (AID 720692; active means well fitted inhibition curve with a large enough effect in the signal ratio in the repeat runs, not every such curve was filed as active; the % refers to the signal ratio; further: potency means the concentration at half of the fitted maximal effect). A digest of the protocol:
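HeLa GR-bla cells; cmpd + dex 5 nM final, 18 h 37 C; LiveBLAzer B/G FRET substrate 2 h RT; fluorescence intensity read. Antagonist mode, qHTS.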

Assay [19] in a line: qHTS assay for small molecule agonists of the p53 signaling pathway - cell viability (AID 651633; calls by dose curve; further: potency means the concentration at half of the fitted maximal effect; nearly all actives have a fitted effect of over 30% in size). A digest of the protocol:
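Viability counter-read: CellTiter-Glo luminescence (30 min, room temperature) in the same p53RE-bla plates. These plates had been exposed to compounds for 16 h at 37 C.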

Glucocorticoid receptor (Homo sapiens), sequence (P04150 whole entry, looked up): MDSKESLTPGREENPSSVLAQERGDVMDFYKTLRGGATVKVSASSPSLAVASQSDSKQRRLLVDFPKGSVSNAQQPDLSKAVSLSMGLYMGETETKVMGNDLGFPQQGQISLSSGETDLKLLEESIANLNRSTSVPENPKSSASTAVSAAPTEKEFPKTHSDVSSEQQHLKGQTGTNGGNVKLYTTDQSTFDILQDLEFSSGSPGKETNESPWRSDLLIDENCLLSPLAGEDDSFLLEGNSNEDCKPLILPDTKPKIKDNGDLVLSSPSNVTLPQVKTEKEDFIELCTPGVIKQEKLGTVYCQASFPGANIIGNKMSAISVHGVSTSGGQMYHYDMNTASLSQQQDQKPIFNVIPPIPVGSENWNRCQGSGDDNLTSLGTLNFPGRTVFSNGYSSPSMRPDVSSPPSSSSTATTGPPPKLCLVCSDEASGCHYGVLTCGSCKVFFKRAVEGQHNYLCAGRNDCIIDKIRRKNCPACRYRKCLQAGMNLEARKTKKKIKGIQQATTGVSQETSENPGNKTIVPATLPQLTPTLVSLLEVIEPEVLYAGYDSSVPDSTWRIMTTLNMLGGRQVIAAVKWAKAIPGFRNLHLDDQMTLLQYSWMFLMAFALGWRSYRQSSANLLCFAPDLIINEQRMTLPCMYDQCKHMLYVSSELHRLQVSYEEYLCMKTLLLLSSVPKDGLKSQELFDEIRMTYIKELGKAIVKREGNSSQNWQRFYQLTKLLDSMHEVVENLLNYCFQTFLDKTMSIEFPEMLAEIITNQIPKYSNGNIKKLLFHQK

As for `O=C1C=CC(=O)N1c1ccccc1`, the Potency result in assay [1], in assay [3], in [4], in assay [5], in assay [6] and in [7] was “inactive” each time. For the same molecule, the Potency entry in assay [8], in assay [9], in [10], in [11], in assay [12] and in assay [13] was “inactive” in each case. Moreover, the Potency result in assay [14] is “inactive”. Further, in assay [2], the Potency was 48.6 µM (active).
In the case of `CNCC[C@H](Oc1cccc2ccccc12)c1cccs1`, the Potency entry in assay [15], in assay [4], in [5], in assay [6], in assay [7] and in assay [8] was “inactive” each time. Besides, the Potency entry in assay [9], in assay [10], in [11], in assay [12], in [13] and in [14] was “inactive” in each case. Moreover, in assay [16], the Potency entry was “inactive”. Moreover, the Potency in assay [2] is 13.3 µM (active).
`CC(=O)OC(OC(C)=O)c1ccc([N+](=O)[O-])o1`: the figures for the Potency in assay [17], in assay [2] and in assay [18] were 62.2 µM (active), 31.2 µM (active) and 55.9 µM (active), respectively. The Potency entry in assay [3], in assay [4], in assay [5], in [6], in [7] and in [8] was “inactive” each time. Besides, the Potency result in assay [9], in assay [10], in [11], in assay [12], in assay [13] and in [14] was “inactive” throughout.
In the case of `Cc1c(-c2ccc(O)cc2)n(Cc2ccc(OCCN3CCCCCC3)cc2)c2ccc(O)cc12`, the Potency result in [15], in [3], in assay [4], in assay [5], in assay [6] and in [7] was “inactive” each time. Besides, the Potency result in assay [8], in assay [9], in assay [10], in assay [11], in assay [12] and in assay [13] was “inactive” each time. Besides, in [14], the Potency entry is “inactive”. Moreover, the Potency in [2] was 10.6 µM (active).
In the case of `c1cc(OCC2CO2)cc(OCC2CO2)c1` (centres undefined), the Potency result in assay [1], in [15], in assay [3], in [4], in [5] and in assay [6] was “inactive” in each case. The Potency result in assay [7], in [8], in [9], in assay [10], in assay [11] and in [12] was “inactive” each time. Also, the Potency entry in assay [13], in assay [14] and in [16] was “inactive” in each case.
On to `CN(C)CCCN1c2ccccc2CCc2ccccc21`, for which the Potency entry in assay [17], in assay [3], in [4], in [5], in [6] and in assay [7] was “inactive” in each case. Besides, the Potency entry in assay [8], in assay [9], in [10], in assay [11], in assay [12] and in assay [13] was “inactive” in each case. Besides, the Potency result in assay [14] is “inactive”.
As for `CN(C)c1ccc(N=Nc2ccccc2C(=O)O)cc1`, the Potency in assay [17] is 54.5 µM (active). Also, the Potency entry in assay [4], in assay [5], in assay [6], in assay [7], in [8] and in [9] was “inactive” throughout. For the same molecule, the Potency result in [10], in assay [11], in assay [12], in assay [13], in assay [14] and in assay [16] was “inactive” throughout.
In the case of `C[C@H]1O[C@@H](O[C@H]2[C@@H](O)C[C@H](O[C@H]3[C@@H](O)C[C@H](O[C@H]4CC[C@@]5(C)[C@H](CC[C@@H]6[C@@H]5C[C@@H](O)[C@]5(C)[C@@H](C7=CC(=O)OC7)CC[C@]65O)C4)O[C@@H]3C)O[C@@H]2C)C[C@H](O)[C@@H]1O`, the Potency was 94.4 nM (active) and 13.7 nM (active) and 30.3 nM (active) in assay [19]; 168 nM (active) and 48.6 nM (active) and 42.8 nM (active) in assay [17]; 298 nM (active) and 1.37 µM (active) and 604 nM (active) in [2]. The Potency entry in assay [15], in [4], in [5], in [6], in assay [7] and in [8] was “inactive” throughout. Moreover, the Potency result in assay [9], in [10], in [11], in assay [12], in assay [13] and in assay [14] was “inactive” in each case. Besides, in [16], the Potency entry was “inactive”.
